Source: paper PMC5913336, “True equilibrium measurement of transcription factor-DNA binding affinities using automated polarization microscopy”

Each sequence was assayed against T1, Fkh (Drosophila melanogaster, UniProt P14734 209-300) (assay: FP; 33 mM phosphate pH 7.0, 90 mM NaCl, 0.01% Tween 20, 0.1 mM DTT, 0.5% agarose; room temperature). Settings: tags: N-GST (pGEX-6P-1, kept); dsDNA, one strand shown.
T1 sequence: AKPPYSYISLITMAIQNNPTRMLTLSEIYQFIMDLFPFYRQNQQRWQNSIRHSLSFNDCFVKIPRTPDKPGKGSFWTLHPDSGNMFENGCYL
In the case of AGCTAAATATTGA, the binding signal is reported as 3.26 Kd / Kd of best base at the position. With AGTTAAATATTTA the binding signal was 1.68 Kd / Kd of best base at the position. For AGTTAAATATTAA, the binding signal was 1.49 Kd / Kd of best base at the position. With AGTTAAATATTGT the binding signal was 1.97 Kd / Kd of best base at the position. For AGTTAAATGTTGA, the binding signal was 102 Kd / Kd of best base at the position. For AGTTTAATATTGA, the binding signal was 32.1 Kd / Kd of best base at the position. For GGTTAAATATTGA, the binding signal was 6.61 Kd / Kd of best base at the position. With AGTTAGATATTGA the binding signal was 60.9 Kd / Kd of best base at the position. AGATAAATATTGA was tested, and the binding signal was 1.16 Kd / Kd of best base at the position. AGTTAACTATTGA was tested, and the binding signal was 10.2 Kd / Kd of best base at the position. For AGTTAAATATGGA, the binding signal was 3.07 Kd / Kd of best base at the position. AGTTAAATATTGG was tested, and the binding signal was 1.17 Kd / Kd of best base at the position. In the case of AGTTAAATTTTGA, the binding signal is reported as 7.9 Kd / Kd of best base at the position. With AGGTAAATATTGA the binding signal was 1.27 Kd / Kd of best base at the position. In the case of AGTTAAAAATTGA, the binding signal is reported as 18.5 Kd / Kd of best base at the position. With AGTTAAACATTGA the binding signal was 29.1 Kd / Kd of best base at the position. For AGTTAAATCTTGA, the binding signal was 14.3 Kd / Kd of best base at the position. In the case of AGTTAAATAGTGA, the binding signal is reported as 2.35 Kd / Kd of best base at the position. AGTTCAATATTGA was tested, and the binding signal was 2.55 Kd / Kd of best base at the position. AGTTATATATTGA was tested, and the binding signal was 18.4 Kd / Kd of best base at the position. With AGTTAAGTATTGA the binding signal was 37.9 Kd / Kd of best base at the position. In the case of ATTTAAATATTGA, the binding signal is reported as 1.06 Kd / Kd of best base at the position. With AGTCAAATATTGA the binding signal was 3.44 Kd / Kd of best base at the position. With AGTTAAAGATTGA the binding signal was 14.9 Kd / Kd of best base at the position. AGTTAAATATCGA was tested, and the binding signal was 6.39 Kd / Kd of best base at the position. In the case of AGTTAAATAATGA, the binding signal is reported as 2.19 Kd / Kd of best base at the position. With ACTTAAATATTGA the binding signal was 7.14 Kd / Kd of best base at the position. In the case of AGTAAAATATTGA, the binding signal is reported as 4.77 Kd / Kd of best base at the position. In the case of AGTTAAATATTCA, the binding signal is reported as 2.02 Kd / Kd of best base at the position. With TGTTAAATATTGA the binding signal was 1.33 Kd / Kd of best base at the position. In the case of AGTTAATTATTGA, the binding signal is reported as 6.31 Kd / Kd of best base at the position. In the case of AGTTAAATATAGA, the binding signal is reported as 1.73 Kd / Kd of best base at the position. With CGTTAAATATTGA the binding signal was 8.05 Kd / Kd of best base at the position. With AATTAAATATTGA the binding signal was 2.06 Kd / Kd of best base at the position. AGTTAAATATTGC was tested, and the binding signal was 2.76 Kd / Kd of best base at the position. For AGTTAAATACTGA, the binding signal was 27.4 Kd / Kd of best base at the position. In the case of AGTGAAATATTGA, the binding signal is reported as 6.68 Kd / Kd of best base at the position. AGTTACATATTGA was tested, and the binding signal was 4.6 Kd / Kd of best base at the position. In the case of AGTTGAATATTGA, the binding signal is reported as 59.1 Kd / Kd of best base at the position. With AGTTAAATATTGA the Kd was about 17 nM.
